Test results as given in PubChem BioAssay AID504882 (Broad Institute, 2011).
Out of some 1,200 compounds screened, about 290 (24%) were called active. Another 9% or so got no clear call; they are omitted. No rule for the calls is given here. The list is a sample of the results. Entries that show only a call come without a potency. Potency and affinity values are given separately.

Assay: cytotoxicity in EBV lymphoblastoid cells, dose response, cytotoxicity control, cell-based, plate reader, cherry-picks, set 2 (AID 504882)
Conditions: EBV lymphoblastoid cells (LCL) viability; series mostly up to 19.5 µM
With `CCOc1ccccc1C(=O)NC1CC2CCCC(C1)N2Cc1nnnn1Cc1ccco1` (stereo not drawn) the outcome was “inactive”.
With `Nc1ncnc(N2CCc3ccccc32)c1[N+](=O)[O-]` the outcome was “inactive”.
In the case of `CCn1c2ccccc2c2cc(NC(=O)c3ccccc3-c3ccccc3C(=O)O)ccc21`, the outcome is reported as “inactive”.
With `CC(=O)Nc1ccc(C=NNc2nnc(NN=Cc3ccc(NC(C)=O)cc3)c3ccccc23)cc1` the outcome was “inactive”.
For `CCn1c(NC(=O)c2ccc(C)cc2)c2ccccc2nc1=O`, the outcome was “inactive”.
In the case of `CCCN(CCC)c1ncnc2nc[nH]c12`, the outcome is reported as “inactive”.
With `COc1ccc(CC(C)NCC(O)c2ccc(O)c(NC=O)c2)cc1` (stereo not drawn) the outcome was “inactive”.
For `O=C(c1cccs1)N1CC=C(c2ccccc2)CC1`, the outcome was “inactive”.
For `CCN1C(=O)[C@@H]2[C@@H](c3ccc(-c4ccc(Cl)c(Cl)c4)cc3)N3CCC[C@@]3(C(=O)OC)[C@@H]2C1=O`, the outcome was “inactive”.
In the case of `CCOC(=O)N1CCN(C(=O)C2CCC(=O)N(Cc3ccccc3OC)C2)CC1` (stereo not drawn), the outcome is reported as “inactive”.
With `Cc1ccc(-c2cc(N)n3nc(-c4ccc(C)cc4)cc3n2)cc1` the outcome was “inactive”.
With `Fc1ccc2[nH]c3c(N4CCN(c5ccccc5)CC4)ncnc3c2c1` the outcome was “inactive”.
For `O=[N+]([O-])c1ccc2ncnc(N3CCN(Cc4ccc5c(c4)OCO5)CC3)c2c1`, the outcome was “inactive”.
In the case of `CC(C)(C)OC(=O)N1Cc2ccccc2C[C@H]1C(=O)NCC(=O)Nc1ccc2c(c1)OCCO2`, the outcome is reported as “inactive”.
For `O=C(C1CCCCC1)N1CCN(c2ncccn2)CC1`, the outcome was “inactive”.
For `COC(=O)c1ccccc1NC(=O)CC(=O)Nc1ccccc1C(=O)OC`, the outcome was “inactive”.
For `O=C(NCCCN1CCCCC1)c1ccc2c(c1)NC(=O)c1ccccc1S2`, the outcome was “inactive”.
For `CCOc1ccc(NC(=O)c2ccc(N3CC4CC(C3)c3cccc(=O)n3C4)c(NC(=O)c3cccnc3)c2)cc1` (stereo not drawn), the outcome was “inactive”.
For `CSc1ccccc1OCc1cc(C(=O)N2CCC[C@H]2C(N)=O)no1`, the outcome was “inactive”.
For `COC(CNC(=O)c1ccc(N2CCC3(CC2)OCCO3)c([N+](=O)[O-])c1)OC`, the outcome was “inactive”.
In the case of `COc1ccc(C(=O)Nc2cc(C)c(NC(=O)c3ccccc3OC)cn2)cc1`, the outcome is reported as “inactive”.
For `Cc1ccnc(NC(=O)c2ccc(C(=O)c3ccccc3)cc2)c1`, the outcome was “inactive”.
For `COc1ccccc1-c1ccccc1C1=CC(=O)CC(C)(C)C1=O`, the outcome was “inactive”.
For `COc1ccc(C2=NN(C(=O)CSC3=NN4CCCC(=O)N=C4S3)C(c3cccc(OC)c3OC)C2)cc1` (stereo not drawn), the outcome was “inactive”.
For `O=C(O)c1ccc(N/N=C/c2cc3cc4c(cc3nc2Cl)OCCO4)cc1`, the outcome was “inactive”.
With `Clc1ccc(-c2ccnc(Oc3ccc4ccccc4c3)n2)cc1` the outcome was “inactive”.
In the case of `CCOC(=O)[C@H]1[C@H]2COc3ccc(OC)cc3[C@@H]2N2C(=O)CN(C)C(=O)[C@@]12C`, the outcome is reported as “inactive”.
In the case of `CN(C)CCCC1(c2ccc(F)cc2)OCc2cc(C#N)ccc21` (stereo not drawn), the outcome is reported as “inactive”.
In the case of `CC1(C)Cc2nc3sc4c(SCC(=O)O)ncnc4c3cc2CO1`, the outcome is reported as “inactive”.
For `COc1ccc(C=C2OC(=O)C(C(C)=O)=C2O)cc1`, the outcome was “inactive”.
In the case of `COc1ccc(-c2oc3ncnc(NCCN4CCOCC4)c3c2-c2ccc(OC)cc2)cc1`, the outcome is reported as “inactive”.
In the case of `CCN(CC(=O)Nc1ccc(NC(C)=O)cc1)C(=O)c1cccnc1Sc1ccc(C)c(C)c1`, the outcome is reported as “inactive”.
With `COc1ccc(N2Cc3cccc(C(=O)NC(C)CCc4ccco4)c3C2=O)cc1` (stereo not drawn) the outcome was “inactive”.
In the case of `COc1ccc(-c2cc(C(=O)N3CCCC3)no2)cc1`, the outcome is reported as “inactive”.
With `CC(Sc1nc(-c2ccc(F)cc2)cs1)C(=O)N1c2ccccc2CC1C` (stereo not drawn) the outcome was “inactive”.
For `Cc1ccc(CN2C(=O)CCC2C(=O)NCCCN2CCC(C)CC2)cc1` (stereo not drawn), the outcome was “inactive”.
In the case of `Cc1cnc(NC(=O)c2ccc(OCC3CCCO3)cc2)s1` (stereo not drawn), the outcome is reported as “inactive”.
In the case of `O=C(O)c1ccc(N/N=C/c2ccc3ncccc3c2)cc1`, the outcome is reported as “inactive”.
For `CCN(CC)S(=O)(=O)c1ccc(N=NC2=C(O)CCCC2=O)cc1`, the outcome was “inactive”.
With `CCN(CC)S(=O)(=O)c1cccc(-n2c(O)c(C=Nc3ccccc3C(=O)O)c3ccccc3c2=O)c1` the outcome was “inactive”.
For `COc1ccc(C(=O)CN(CCC(=O)O)S(=O)(=O)c2ccc([N+](=O)[O-])cc2)cc1`, the outcome was “inactive”.
With `O=C(NCCc1ccccc1)c1ccc2nccnc2c1` the outcome was “inactive”.
For `CCN(C(=O)CSc1nnc(Nc2cccc(C)c2C)s1)C1CCS(=O)(=O)C1` (stereo not drawn), the outcome was “inactive”.
In the case of `CCCC(C)NC(C)C(=O)NC1CCCC1` (stereo not drawn), the outcome is reported as “inactive”.
For `COCCNC(=O)C1CCC(CNS(=O)(=O)c2ccccc2)CC1` (stereo not drawn), the outcome was “inactive”.
In the case of `Cc1ccc(-c2nnn(CC(=O)N(Cc3ccco3)C(C(=O)NC(C)(C)C)c3ccncc3)n2)o1` (stereo not drawn), the outcome is reported as “inactive”.
With `COCCCNC(=O)CN1C(=O)COc2ccc(S(=O)(=O)N3CCOCC3)cc21` the outcome was “inactive”.
In the case of `O=C(CN1C(=O)c2ccccc2S1(=O)=O)c1ccccc1F`, the outcome is reported as “inactive”.
For `CN(Cc1ccccc1)c1nc(N)c([N+](=O)[O-])c(NCc2ccccc2)n1`, the outcome was “inactive”.
With `CCCCCn1c(N2CCOCC2)nc2c1c(=O)n(CC(N)=O)c(=O)n2C` the outcome was “inactive”.
With `NC(=O)N/N=C/c1ccc(N2CCOCC2)s1` the outcome was “inactive”.
In the case of `CCCCCC(=O)N1C[C@@H](O)[C@H](n2cc(C3CC3)nn2)C[C@@H]1c1ccc(C)cc1`, the outcome is reported as “inactive”.
With `CCN1CCN(Cc2ccc(NC(=O)c3ccc(C)c(NC(=O)N4CCNC4=O)c3)cc2C(F)(F)F)CC1` the outcome was “inactive”.
For `CCN1CCN(Cc2ccc(NC(=O)c3ccc(C)c(NC(=O)c4cccc5[nH]ccc45)c3)cc2C(F)(F)F)CC1`, the outcome was “inactive”.
In the case of `COc1ccc(/C(CC2OC(=O)c3ccccc32)=N\NC(N)=O)cc1` (stereo not drawn), the outcome is reported as “inactive”.
In the case of `c1ccc2c(-c3ccncc3)c[nH]c2c1`, the outcome is reported as “inactive”.
With `C[C@@H]1CN([C@@H](C)CO)C(=O)c2cc(NC(=O)Nc3ccccc3)ccc2O[C@H]1CN(C)C(=O)Nc1cccc2ccccc12` the outcome was “inactive”.
In the case of `c1ccc(C2c3[nH]c4ccccc4c3CCN2Cc2cccn2-c2ccccn2)nc1` (stereo not drawn), the outcome is reported as “inactive”.
In the case of `COc1ccccc1NC(=O)C(=O)N/N=C(\C)CC(=O)Nc1ccccc1C(F)(F)F`, the outcome is reported as “inactive”.
With `COc1ccc(C(=O)N2CC(=O)Nc3ccccc32)cc1S(=O)(=O)N1CCCC1` the outcome was “inactive”.
With `COc1ccc(N2C(=O)CC(Sc3nnc(-c4ccccc4)o3)C2=O)cc1` (stereo not drawn) the outcome was “inactive”.
With `COc1cc(OC)cc(-c2c(C#Cc3ccsc3)c3cc(-c4cc(OC)c(OC)c(OC)c4)ccc3n2C)c1` the outcome was “inactive”.
For `Cc1nc(N)nc(SCc2ccc([N+](=O)[O-])cc2)c1N`, the outcome was “inactive”.
With `COCCCn1cnnc1SCC(=O)Nc1ccc(S(=O)(=O)N2CCCC2)cc1` the outcome was “inactive”.
With `O=C(CCN1CCC(c2ccccc2)C1)c1ccc2c(c1)OCCO2` (stereo not drawn) the outcome was “inactive”.
In the case of `COCCn1c(C)cc(C(=O)COC(=O)C23CC4CC(CC(O)(C4)C2)C3)c1C`, the outcome is reported as “inactive”.
In the case of `CC(C)OCCCNC(=O)C1CCC(CNS(=O)(=O)c2ccccc2)CC1` (stereo not drawn), the outcome is reported as “inactive”.
With `COC(=O)c1cc2n(n1)CCN(Cc1ccccc1Cl)C2=O` the outcome was “inactive”.
For `COc1ccc(OC)c2c1sc(=NC(=O)c1ccco1)n2C`, the outcome was “inactive”.
With `CCc1cc2c(Sc3nc4ccccc4s3)ncnc2s1` the outcome was “inactive”.
With `c1ccc(-n2nnc3c(N4CCOCC4)ncnc32)cc1` the outcome was “inactive”.
For `Cc1ccc(CNC(=O)C2CCN(S(=O)(=O)c3c(C)noc3/C=C/c3ccco3)CC2)cc1`, the outcome was “inactive”.
With `COc1cc(Cl)cc(C(c2c(C(=O)O)[nH]c3ccccc23)c2c(C(=O)O)[nH]c3ccccc23)c1O` the outcome was “inactive”.
For `Cn1cccc1C(=O)OCC(=O)Nc1ccc2c(c1)OCO2`, the outcome was “inactive”.
For `O=C(Nc1cccc(Cl)c1)Nc1cccc(C(=O)O)c1`, the outcome was “inactive”.
For `Cc1ccc(C(=O)N2CCN(c3ccc(NC(=O)CSc4ccc(Cl)cc4)cc3)CC2)cc1`, the outcome was “inactive”.
In the case of `CC1CCN(c2ccc(-c3ccc(NC(=O)C(F)(F)F)cc3)nn2)CC1`, the outcome is reported as “inactive”.
In the case of `CSc1ccccc1NC(=O)CN1CCCCC1C` (stereo not drawn), the outcome is reported as “inactive”.
In the case of `S=C(NN=C1C2CC3CC(C2)CC1C3)Nc1ccccc1`, the outcome is reported as “inactive”.
For `CC(=O)NC(CCS(C)(=O)=O)C(=O)Nc1ccc(Cl)c(Cl)c1` (stereo not drawn), the outcome was “inactive”.
With `Cn1cccc1CC(=O)NNC(=S)Nc1ccccc1Cl` the outcome was “inactive”.
With `Cc1ccnc(NC(=O)c2cccc(NC(=O)c3ccc(Cl)c(Cl)c3)c2)c1` the outcome was “inactive”.
With `COc1ccccc1NC(=S)NN=C(C)c1ccccn1` the outcome was “inactive”.
With `Cc1ccc(NC(=S)NCc2cccs2)cc1` the outcome was “inactive”.
In the case of `COCCCNCC1C(Oc2ccc(Cl)cc2)C(=O)N1c1ccccc1C` (stereo not drawn), the outcome is reported as “inactive”.
With `O=c1cc(Cl)nc2ccccn12` the outcome was “inactive”.
With `CCCc1nc(SCC(=O)NCc2ccco2)c2c(=O)n(C)c(=O)n(C)c2n1` the outcome was “inactive”.
With `COC(=O)[C@@]1(Cc2ccccc2)[C@H]2C(=O)N(Cc3ccccc3)C(=O)[C@H]2[C@H]2CN=C(SCc3ccc(Cl)cc3)N21` the outcome was “inactive”.
In the case of `CCOCCCNC(=O)CN1C(=O)/C(=C\c2ccc(C)cc2)Sc2ccccc21`, the outcome is reported as “inactive”.
For `O=C1NC(c2cccc(OCc3ccccc3)c2)Nc2ccccc21` (stereo not drawn), the outcome was “inactive”.
For `COc1ccccc1C1(CC(=O)O)CCOC(C)(C)C1` (stereo not drawn), the outcome was “inactive”.
For `Clc1cccc(CN2CCCCCC2)c1`, the outcome was “inactive”.
For `O=C(c1ccccc1Br)N1CCN(Cc2ccc3c(c2)OCO3)CC1`, the outcome was “inactive”.
For `Fc1cccc(Cl)c1/C=N/n1c(-c2cccnc2)n[nH]c1=S`, the outcome was “inactive”.
For `Cn1c(-c2ccccc2)cnc1SCC(=O)N1CCCCC1`, the outcome was “inactive”.
With `COc1ccc([C@H]2N[C@]3(CCCN(Cc4ccco4)C3=O)[C@H]3C(=O)N(Cc4ccccc4)C(=O)[C@@H]23)cc1` the outcome was “inactive”.
For `Cc1nn(-c2ccccc2)c(Cl)c1C(=O)N1CCN(c2ncnc3c2cnn3-c2ccccc2)CC1`, the outcome was “inactive”.
For `COc1ccc(/C=C2\N=C(C)OC2=O)cc1[N+](=O)[O-]`, the outcome was “inactive”.
In the case of `Cc1ccc(N2C(=O)c3ccccc3C2Nc2cccnc2)nc1` (stereo not drawn), the outcome is reported as “inactive”.
With `C=CCN=C1NN=C(c2cc(C)n(CCOC)c2C)CS1` the outcome was “inactive”.
With `COc1ccc(-c2nc(CN3CCC(C(=O)N4CCOCC4)CC3)c(C)o2)cc1C` the outcome was “inactive”.
For `Cc1cc2ccccc2n1CCNC(=O)COc1ccc2ccccc2c1`, the outcome was “inactive”.
In the case of `Cc1ccccc1C(=O)c1c[nH]c(C(=O)NCc2ccco2)c1`, the outcome is reported as “inactive”.
